For 61 molecules, activity change, negative = inhibition results are on record in PubChem BioAssay AID1259416 (Broad Institute, 2018).

About 2,600 (3.8%) of roughly 69,000 compounds were called active. Many of the other results were omitted from the sample, so actives are more common in it than they were. Unmarked numbers belong to inactive results. Rule as the data show it: active = activity change below about -70% (passing the limit was not always enough); inconclusive = no clear call, values can overlap the other calls.

The assay in a line: inhibitors of Toxoplasma growth in IFN-γ-primed hosts – cell-based, primary screen (AID 1259416).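 Also: host cells are HeLa cells infected with Toxoplasma gondii.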 Particulars: Toxoplasma gondii growth in IFN-gamma-treated host cells; hits give low values; concentration not given here.
For `CSc1nn2c(C)cc(C)nc2c1C#N`, the activity change, negative = inhibition is 44.4%.
`Cc1cccc(-c2nc(C)c(CCNC(=O)C(=O)Nc3cccc(Cl)c3)s2)c1`: the activity change, negative = inhibition was -6.82%.
Regarding `Cc1ccc2cc(CN(c3ccc(C)c(C)c3)S(C)(=O)=O)c(=O)[nH]c2c1`, the activity change, negative = inhibition was -50.6%.
Regarding `Cn1c(CNC(=O)CC2CCCC2)nnc1SCc1ccccn1`, the activity change, negative = inhibition is 2.95%.
For the molecule `C[C@H]1CN([C@@H](C)CO)C(=O)c2cccc(NC(=O)c3ccc(-c4nccs4)cc3)c2O[C@@H]1CN(C)C(=O)Nc1ccc(C(F)(F)F)cc1`, the activity change, negative = inhibition was -80.3% (active).
The figure for `Cc1ccccc1C(=O)NCCc1csc(-c2ccc(F)cc2)n1` is -18%; for `COc1cc2c(cc1CNCC(=O)Nc1ccc(C)cc1C)OCCO2` it is -7.55%.
On to `O=S(=O)(c1ccccc1)N1[C@H](CO)[C@@H]2c3ccccc3NC[C@@H]21`, for which the activity change, negative = inhibition is -13.4%.
For `CCCNc1ncc(-c2nccn2CC2CCOCC2)cn1`, the activity change, negative = inhibition is 0.573%.
In the case of `O=C(Cn1ncc2c(N3CCN(c4ccccc4)CC3)ncnc21)Nc1ccc(Cl)cc1`, the activity change, negative = inhibition was -12.8%.
In the case of `CC(=O)N1CCC(C(=O)NCc2ccccc2)(N(C(=O)c2ccc(C)cc2)c2ccc(F)c(F)c2)CC1`, the activity change, negative = inhibition was -32.1%.
In the case of `Cc1ccc2oc(=O)n(CCC(=O)N3[C@@H]4CC[C@H]3CNC(=O)C4)c2c1`, the activity change, negative = inhibition is -11.3%.
Regarding `O=C(c1ccc(F)cc1)N1CCc2c([nH]c3ccccc23)C1c1ccccc1` (stereo unspecified), the activity change, negative = inhibition is 63%.
In the case of `Cc1ccc(Nc2nc(C(=O)Nc3ccc(Cl)cc3F)nc3ccccc23)cc1`, the activity change, negative = inhibition is 4.67%.
On to `CC(C)c1cc(C2CCN(C(=O)Cc3c[nH]c4ccccc34)CC2)[nH]n1`, for which the activity change, negative = inhibition was 5.9%.
As to `COc1cc(CN(C)Cc2ncccc2C)cc(OC)c1`, the activity change, negative = inhibition is -4.74%.
As for `CCS(=O)(=O)N1CC2(CN(C(=O)c3ccc(F)cc3)[C@@H](CO)c3c2c2ccc(OC)cc2n3C)C1`, the activity change, negative = inhibition is 62.5%.
For the molecule `O=C(Cc1ccc(F)cc1)N1CC[C@@H](O)[C@@H]1Cc1ccccc1`, the activity change, negative = inhibition is -30.4%.
Regarding `CCOc1ccccc1NC(=O)OC1CCCN1C(=O)NCc1ccccc1` (stereo unspecified), the activity change, negative = inhibition was -2.55%.
As for `O=C(COc1ccccc1Cl)Nc1ccc(Oc2ccc(F)cc2)c(C(F)(F)F)c1`, the activity change, negative = inhibition is -7.01%.
The figure for `CCCc1nc(C)c(CNC(=O)C2CCOC2)s1` (stereo unspecified) is -2.34%; for `Cc1cc(-c2cc(C3CCN(C(=O)C4CC(=O)C4)C3)ccn2)ccc1F` (stereo unspecified) it is 14.5%; for `C=CCN(Cc1ccccc1Cl)C(=O)c1ccc(CN(C)C)o1` it is -46.3%.
As to `CC(=O)c1cnc2ccc(-c3cc(Cl)c(O)c(Cl)c3)nc2c1NC1CCC(CN(C)C)CC1` (stereo unspecified), the activity change, negative = inhibition was -75.6% (active).
The figure for `COc1ccc(-c2nc(C)c(CCNS(=O)(=O)c3ccccc3)s2)cc1OC` is 132%; for `Cc1oc(-c2ccc(NC(=O)c3ccc(C(C)(C)C)cc3)cc2)nc1Cn1cccn1` it is -96.9% (active); for `CCCNS(=O)(=O)c1ccc(CCC(=O)N2CCCC2)cc1` it is -8.43%.
For the molecule `Cc1cc(CNC(=O)c2cccc(C3CCNC3)c2)ccc1F` (stereo unspecified), the activity change, negative = inhibition was -1.39%.
Consider `COc1ccc(-c2nc3c(s2)CN(S(=O)(=O)c2ccc(C)cc2C)CC3)cc1OC`, for which the activity change, negative = inhibition was -101% (active).
Take `CCn1c(-c2cc(NC(=O)c3ccncc3)n[nH]2)cc2ccccc21`: the activity change, negative = inhibition is -91% (active).
`Cc1ccc(C23CC4CC(CC(CN)(C4)C2)C3)cc1C`: the activity change, negative = inhibition is -89.5% (active).
Regarding `CC(Cc1ccco1)NC(=O)c1nc(Nc2ccccc2)c2ccccc2n1` (stereo unspecified), the activity change, negative = inhibition was -47%.
Turning to `CN(C[C@@H]1[C@H](c2ccccc2)[C@@H](CO)N1Cc1ccccn1)S(C)(=O)=O`, the activity change, negative = inhibition is 2.44%.
On to `Cc1ccc(C2c3[nH]c4ccccc4c3CCN2C(=O)c2cccc(C)c2)cc1` (stereo unspecified), for which the activity change, negative = inhibition is 226%.
On to `CN(Cc1ccn[nH]1)C(=O)c1coc(COc2cccc(F)c2F)n1`, for which the activity change, negative = inhibition was 6.91%.
As for `O=C(Cn1c(NCCCO)nc2ccccc21)c1ccccc1`, the activity change, negative = inhibition is -22.3%.
As to `CCOc1cccc(CC(=O)N2CCc3c([nH]c4ccccc34)C2c2ccc(OC)cc2)c1OCC` (stereo unspecified), the activity change, negative = inhibition is 213%.
Take `Nc1cc(N2C[C@H]3CC=CC[C@H]3C2)nc(N2CCOCC2)n1`: the activity change, negative = inhibition was 14.9%.
With `O=C(CSc1nc2ccc(N3C(=O)c4ccccc4C3=O)cc2s1)N1CCOCC1`, the activity change, negative = inhibition was 1.26%.
As for `CNS(=O)(=O)c1ccc([C@@H]2C[C@H](NC(C)=O)C[C@H](CC(C)C)O2)cc1`, the activity change, negative = inhibition is -22.6%.
As to `O=C(NCCc1nnc2n1CCNCC2)C1(c2ccccc2)CC12CCCC2` (stereo unspecified), the activity change, negative = inhibition was -3.83%.
In the case of `Cc1cnn(Cc2nc(-c3ccc(NC(=O)c4cc(F)ccc4F)cc3)oc2C)c1`, the activity change, negative = inhibition was -88.5% (active).
Consider `COc1ccc(-c2nc3c(s2)CN(S(=O)(=O)c2cccc(Cl)c2C)CC3)cc1`, for which the activity change, negative = inhibition is -94.8% (active).
Turning to `CC(=O)N1CCCCN2[C@H](CO)[C@H](c3ccc(-c4ccccc4)cc3)[C@@H]2C1`, the activity change, negative = inhibition is 12.2%.
Take `Cc1nc(-c2ccc(F)cc2)sc1-c1ccc(SCc2ccc(Br)cc2)nn1`: the activity change, negative = inhibition is -0.254%.
In the case of `Cc1cccc(C)c1NC(=O)c1nnn(Cc2nc(-c3ccccc3)oc2C)c1C`, the activity change, negative = inhibition was -62.3%.
Consider `O=C(O)CSc1nnc(-c2ccn[nH]2)n1-c1ccccc1Cl`, for which the activity change, negative = inhibition was 55.4%.
The figure for `Cc1ccc(C(=O)N2CCC3(CC2)CCN(c2cnn(C)c2)C3=O)cc1` is 19.8%.
On to `Cc1ccc(Cl)cc1NC(=O)CN1C(=O)CCc2cc(S(=O)(=O)N3CCCCC3)ccc21`, for which the activity change, negative = inhibition is 0.0244%.
Regarding `O=C(COc1ccc(C(=O)c2ccccc2)cc1)NC1CCN(Cc2ccccc2)CC1`, the activity change, negative = inhibition is 25.7%.
Take `O=C1c2ccc(Nc3ccc(F)cc3F)cc2CCc2ccc(OC[C@H](O)CO)cc21`: the activity change, negative = inhibition is -74% (active).
Consider `COc1ccc(NS(=O)(=O)c2ccc(NC(=S)NC(=O)c3cccs3)cc2)nn1`, for which the activity change, negative = inhibition was 1.98%.
As for `O=S(=O)(c1ccccc1)N1CC2CN(Cc3ccc(O)cc3)CC2C1` (stereo unspecified), the activity change, negative = inhibition was -5.71%.
Regarding `O=C(Cn1ncc2c(N3CCCC3)ncnc21)NCc1ccccc1`, the activity change, negative = inhibition was 10.5%.
For the molecule `O=C(CNC(=O)c1ccccc1F)c1ccc(Br)cc1`, the activity change, negative = inhibition is 264%.
For the molecule `O=S(=O)(c1ccc(Cl)c(Cl)c1)N1CCC2(CC1)Nc1ccccc1-n1cccc12`, the activity change, negative = inhibition is 43%.
The figure for `O=C(Cn1c(=O)cc(C(=O)N2CCCCC2)c2ccccc21)NC1CCCC1` is 11.6%.
Consider `CN(CCCc1ccccc1)C(=O)c1cc(CN2CCC(O)CC2)on1`, for which the activity change, negative = inhibition was 6.96%.
As to `COCC(=O)N1CCC(N(C)Cc2ccccc2)CC1C(=O)O` (stereo unspecified), the activity change, negative = inhibition is 3.74%.
The figure for `O=C(Nc1ccccc1Br)c1nc(Nc2ccccc2)c2ccccc2n1` is -74.2% (active); for `Cc1oc(-c2cccc(Oc3ccccc3)c2)nc1CN1[C@@H]2CC[C@H]1CNC(=O)C2` it is -8.53%.
